Rows were chosen to be rich in hits. Some 4.1% of all compounds tested hit in one or more screens of this group.
ssDAF12 agonist = S. stercoralis DAF-12 nuclear receptor activators, primary screen, cell-based, luminescence, HEK293, GRIP1 co-expression, lit1-tk-luc | Nuclear hormone receptor DAF-12 (Strongyloides stercoralis) | HEK293 ssDAF-12/GRIP1 lit1-tk-luc reporter; % of 3 µM dafachronic acid response | activation, % at 6.8 µM | 1% of 370,000 active | AID 652126, 2013;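 active = activation above the mean over all tested compounds plus 3 SD, cut at about 0.9% in these data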
hgDAF-12 ag = H. glycines DAF-12 receptor agonists, primary screen, cell-based, luminescence, HEK293, GAL4 fusion, UAS-luciferase | Nuclear hormone receptor DAF-12 (Heterodera glycines), GAL4 fusion | HEK293 GAL4-hgDAF12 UAS-luciferase reporter, agonist luminescence; normalized to butyrate control | activation, % at 6.8 µM | 1.8% of 370,000 active;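 active = activation above a cutoff set at the mean of all screened compounds plus 3 SD, cut at about 10% in these data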
DAX1 inh-1 = DAX1 (NR0B1) inhibitors on StAR promoter, primary screen, cell-based, luminescence, SF-1 (NR5A1), full-length DAX-1 | HEK293T StAR-luciferase reporter, SF-1/DAX-1 repression relief | inhibition, % at 6.8 µM | 1.1% of 370,000 active;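 active = inhibition above the mean over all tested compounds plus 3 SD, cut at about 3.6% in these data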;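 note: higher inhibition means more luminescence from relief of DAX-1 repression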
DAX1 inh-2 = DAX1 (NR0B1) inhibitors, primary screen, cell-based, HEK293, Gal4-DAX1, luciferase luminescence. Nuclear receptor subfamily 0 group B member 1 (Homo sapiens), P51843. HEK293 Gal4-DAX1 luciferase reporter. inhibition, % at 6.75 µM. 0.99% of 340,000 active. AID 504766, 2011;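 active = inhibition above the mean over all tested compounds plus 3 SD, cut at about 4.2% in these data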;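 note: inhibition shows as a rise in luminescence from relieved DAX1 repression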
Target sequence (P51843 207-470 limits assumed): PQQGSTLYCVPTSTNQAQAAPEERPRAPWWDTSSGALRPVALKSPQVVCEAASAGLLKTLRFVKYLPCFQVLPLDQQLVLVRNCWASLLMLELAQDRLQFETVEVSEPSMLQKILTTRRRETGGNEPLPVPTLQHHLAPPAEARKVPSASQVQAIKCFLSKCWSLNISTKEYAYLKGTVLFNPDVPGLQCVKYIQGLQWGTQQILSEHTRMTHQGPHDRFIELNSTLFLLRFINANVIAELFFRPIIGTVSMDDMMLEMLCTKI
hcDAF-12 act = H. contortus DAF-12 nuclear receptor activators, primary screen, cell-based, luminescence, HEK293, lit1-tk-luc reporter. HEK293 hcDAF-12 lit1-tk-luc reporter; 0% DMSO, 100% Δ7-dafachronic acid. activation, % at 6.8 µM. 1.4% of 370,000 active. AID 652067, 2013;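 active = activation above the mean of all tested compounds plus 3 SD, cut at about 5.5% in these data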
Each line names hits and unclear results; the compound was inactive in the other large screens.

O=C(O)c1cccc([N+](=O)[O-])c1C(=O)Nc1ccc2ccccc2c1	ssDAF12 agonist 1.8, hcDAF-12 act 6.5
CC(=O)N1N=C(c2ccc(C)cc2)CC1c1ccc2c(c1)OCO2 (centres undefined)	hcDAF-12 act 6.1
O=c1sc(Nc2ccccc2)nc2ccsc12	hcDAF-12 act 6.2
Cn1cc(C=O)c2ccccc21	ssDAF12 agonist 1.3
CC1Oc2ccccc2N(CC(=O)NCc2ccc3c(c2)OCO3)C1=O (centres undefined)	hgDAF-12 ag 11
COC(=O)c1ccccc1NC(=O)C1CC=CCC1C(=O)O (centres undefined)	none
O=C(CSc1ccccn1)N/N=C/c1c[nH]c2ccccc12	hcDAF-12 act 5.8
Cc1c(C(=O)OCC(=O)Nc2ccc(N3CCOCC3)cc2)oc2ccccc12	none
CN(C)c1nc(Cl)nc(NCCOc2ccccc2)n1	DAX1 inh-2 4.3
CCOC(=O)[C@]12CCCC=C1N(Cc1ccc(Cl)cc1Cl)C(=O)[C@H](CC(=O)NCCC(C)C)C2	none (no result: DAX1 inh-2)
Cc1ccc(S(=O)(=O)n2c(C)nc3ccccc32)cc1	none
Cc1c(C)n(C)c2ccc([N+](=O)[O-])cc12	none
COC(=O)c1sc(NC(=S)NC(=O)c2cccc(Br)c2)nc1C	DAX1 inh-2 4.6
Cn1nnnc1Sc1ncnc2scc(-c3cnc(N)nc3)c12	none (no result: DAX1 inh-1, DAX1 inh-2)
O=C(O)CCCC(=O)Nc1ccc(OCc2nc3ccccc3s2)cc1	none
S=c1nc(-c2ccccc2)oc2c1CCCC2	none
CCCC(=O)NC(=S)Nc1sc2c(c1C(N)=O)CCC2	none
COc1ccc(CNc2oc(-c3cccc4ccccc34)nc2P(=O)(OC)OC)cc1	none
O=C(Nc1ccc2c(c1)OCO2)c1cnccn1	none
CCCCCCCCN1C(=O)[C@@H](CC(=O)NCCc2ccccc2OC)C[C@@]2(C(=O)OC)C1=C[C@H](C1CCCC1)O[C@@H]2C	none (no result: DAX1 inh-2)
Cc1cccc(-c2nc(-c3ccncc3)no2)c1	hgDAF-12 ag 11, DAX1 inh-2 5.3
OC[C@H]1O[C@@H](c2nc(-c3cccc4ccccc34)no2)[C@H](O)[C@@H]1O	hgDAF-12 ag 13 (no result: DAX1 inh-2)
CC(C)CN1C(=O)C[C@@]2(C(=O)N(C)c3ccc(NS(=O)(=O)c4ccc(F)cc4)cc32)C1c1ccccc1 (some centres undefined)	none (no result: DAX1 inh-2)
Cn1c(-c2ccccc2)n[nH]c1=S	none
CCCCCCc1ccc(-c2ncc(N)cn2)cc1	hgDAF-12 ag 11
O=C(O)Cn1c2ccccc2c2nc3ccccc3nc21	DAX1 inh-2 4.9 (no result: ssDAF12 agonist, hgDAF-12 ag, DAX1 inh-1, hcDAF-12 act)
Cc1[nH]c2ccccc2c1/C=N/NC(=O)c1cc(C(C)C)[nH]n1	none
CC(C)(C)C(=O)Nc1cc(S(=O)(=O)Nc2ccc(Cl)cc2)ccc1O	DAX1 inh-2 4.3
CC1=C(C(=O)N(C)C)CC(CC(=O)NC2CCCCC2)C(=O)N1CCC1=CCCCC1 (centres undefined)	none
CCCCCCCCN1C(=O)[C@H](CC(=O)N2CCOCC2)C[C@@]2(C(=O)OC)CCCCC=C12	none (no result: DAX1 inh-2)
O=C1C[C@@H](c2ccccc2)N=C2N(CC3CC3)C/C(=C/c3ccccc3)N12	none (no result: DAX1 inh-2)
O=C1c2ccccc2-c2n[nH]c3cccc1c23	none
COc1ccc(C(=O)n2cnc3ccccc32)cc1[N+](=O)[O-]	ssDAF12 agonist 1.4
Cc1ccc(-c2nnc(Cc3ccc([N+](=O)[O-])cc3)o2)cc1	hgDAF-12 ag 12
O=C(O)C(c1ccccc1)c1ccccc1	none
Cc1nc(-c2ccc(NC(=O)C3CCCCC3)cc2)cs1	none
CCCC/C(O)=C1\C(=O)CC(C)(C)CC1=Nc1ccc(N)cc1	DAX1 inh-2 6.0
O=C(O)c1cccc(-c2noc(-c3cccc(Cl)c3)n2)c1	hgDAF-12 ag 13
O=[N+]([O-])c1ccc(NCc2ccc(Cl)cc2)nc1	none
COc1ccc(Cc2nc(-c3cccs3)no2)cc1	hgDAF-12 ag 11
CC(C)[C@H](NC(=O)c1ccc(Cl)c([N+](=O)[O-])c1)C(=O)NCc1ccc(F)cc1	DAX1 inh-2 4.6
CCCCc1nc2ccccc2[nH]1	none
Cn1c(=O)c2c(ncn2CC(=O)Nc2nc3ccc(F)cc3s2)n(C)c1=O	hcDAF-12 act 6.2
CC1CC(CC(=O)NNc2nc(-c3ccccc3)cs2)C(=O)O1 (centres undefined)	DAX1 inh-2 6.1
COc1ccccc1NC(=O)COc1ccccc1C(=O)c1cnn(-c2ccccc2)c1	hgDAF-12 ag 12.8
CC(=O)Nc1ccc(-c2cc(NC(C)=O)n(-c3ccccc3)n2)cc1	none
CCc1ccc(NC(=O)c2ccccc2Br)cc1	hgDAF-12 ag 12, DAX1 inh-2 5.9
O=S(=O)(CC1NCCc2ccccc21)NCc1ccc(F)cc1 (centres undefined)	none (no result: DAX1 inh-2)
CCn1c(=O)[nH]c2ccccc2c1=O	none
Cc1cc(C)c(C)c(S(=O)(=O)Nc2ccccc2C(=O)O)c1C	DAX1 inh-2 4.9
O=C(/C=C\c1ccco1)c1ccc(NC(=O)c2ccco2)cc1	hgDAF-12 ag 11
CC(C)NC(=O)N(C)C[C@@H]1OCc2cn(nn2)CCCC(=O)N([C@@H](C)CO)C[C@H]1C	none (no result: DAX1 inh-2)
O=C(C1CCCO1)N1CCc2ccccc21 (centres undefined)	ssDAF12 agonist 1.8
CC(c1ccco1)N(C(=O)c1ccccc1NS(=O)(=O)c1ccc(Cl)c([N+](=O)[O-])c1)c1ccccn1 (centres undefined)	none
O=C(N/N=C/c1ccncc1)NC1CCCCC1	DAX1 inh-2 5.9
Nc1nc(-c2ccccc2)[nH]c(=O)c1N=O	DAX1 inh-2 4.2
O=C(Nc1ccc(S(=O)(=O)N2CCCC2)cc1)C1CC(=O)N(CCc2ccc(F)cc2)C1 (centres undefined)	none
CCCCN(C)C(=O)Cn1c(=O)oc2cc(S(=O)(=O)N3CC(C)CC(C)C3)ccc21 (centres undefined)	DAX1 inh-2 5.7
COc1ccc(C(=O)N(C)CCOc2ccc(Cl)cc2)cc1S(=O)(=O)N1CCCC1	none
O=C(NCCCN1CCc2ccccc2C1)C1CCN(S(=O)(=O)N2CCCC2)CC1	hcDAF-12 act 5.8
